# According to PMC12670160, “A drug-repurposing screen of FDA- and EMA-approved drugs identifies two NF-κB inhibitors active against eumycetoma” (Journal of Antimicrobial Chemotherapy, 2025):
# Counter-ions that a name gives are not always drawn. Like-named read-outs stand apart in the source and are kept apart here. Screen size: about 5,300 compounds; about 130 (2.5%) showed an effect of 50% or more. Shown is part of a subset that was picked to be rich in strong results. Peptide text beside a SMILES is read from it. * marks the point of attachment. PhAc = O=C(Cc1ccccc1)*
# System: M. mycetomatis strain mm55
# Settings: primary screen, metabolic activity vs growth control, 96 h, 2 µM, inhibitor
# [1] = Madurella mycetomatis metabolic activity at 2µM (%)
SMILES,% viability [%],% viability [1] [%]
"CC(C)(C)NC[C@@H](O)COc1cccc2c1CCCC2=O [ONC0002849, levobunolol]",116.9,
"CCCCCCCCCCC(CO)CCCCCCCC (stereo not drawn) [ONC0003687, 2octyldodecan1ol]",64.53,
"CC(NC(=O)CCc1nc(=O)c2ccccc2[nH]1)c1ccccc1 (stereo not drawn) [ONC0005174, me0328]",117.9,
"CCCC[P+](CCCC)(CCCC)Cc1ccc(NC(=O)[C@H](Cc2ccc3ccccc3c2)N=C(NC2CCCCC2)NC2CCCCC2)cc1 [ONC0000223, win64338]",62.1,
"O=C(CCCN1CCC(n2c(O)nc3ccccc32)CC1)c1ccc(F)cc1 [ONC0002014, benperidol]",79.93,
CCC(C)n1ncn(-c2ccc(N3CCN(c4ccc(OCC5COC(Cn6cncn6)(c6ccc(Cl)cc6Cl)O5)cc4)CC3)cc2)c1=O (stereo not drawn) [Itraconazole hydrochloride],4.9,
"COc1cc(N2CCN(C(C)=O)CC2)ccc1Nc1ncc(Cl)c(Nc2ccc(N3CCN(C(C)=O)CC3)cc2OC)n1 [ONC0003574, krca0008]",122,
"CC(C)(C)NC[C@H](O)COc1cccc2c1CCCC2=O [ONC0002946, levobunolol]",70.13,
"Nc1ncnc2c1ncn2[C@H]1CC[C@@H](CO)O1 [ONC0003689, 23dideoxyadenosine]",49.81,
"O=C(O)c1ccc(OCCn2ccnc2)cc1 [ONC0003331, dazoxiben]",112.5,
"O=c1[nH]c(=O)c2[nH]c(=O)[nH]c2[nH]1 [ONC0003522, uricacid]",130.7,
"C[C@@H]1O[C@@]2(CS1)CN1CCC2CC1.C[C@H]1O[C@]2(CS1)CN1CCC2CC1.Cl [ONC0002680, cevimeline]",67.14,
"O=P(O)(O)C(O)(Cc1cnc2ccccn12)P(=O)(O)O [ONC0000278, minodronic acid hydrate]",88.21,
"N#Cc1cnc2cnc(NCc3cccnc3)cc2c1Nc1ccc(F)c(Cl)c1 [ONC0001337, tcs7006]",78.74,
"CSc1ccccc1Nc1nc(N2CCNCC2)nc2c(NCC3CC3)ncnc12.Cl [ONC0001097, khkin1 hydrochloride]",76.94,
"CC1(C)[C@@H](OC(=O)CCC(=O)O)CC[C@]2(C)[C@H]3C(=O)C=C4[C@@H]5C[C@@](C)(C(=O)O)CC[C@]5(C)CC[C@@]4(C)[C@]3(C)CC[C@@H]12 [ONC0000604, carbenoxolone sodium]",49.18,
CC(=O)N1CCN(c2ccc(OCC3COC(Cn4ccnc4)(c4ccc(Cl)cc4Cl)O3)cc2)CC1 (stereo not drawn) [Ketoconazole],1.788,
"CN(C)c1ccc(/C=C2\CCCN=C2c2cccnc2)cc1 [ONC0002266, dmabanabaseine]",49.52,
"CC1(C)Oc2ccc(C#N)cc2[C@@H](N2CCCC2=O)[C@@H]1O.CC1(C)Oc2ccc(C#N)cc2[C@H](N2CCCC2=O)[C@H]1O [ONC0001708, levcromakalim]",57.98,
"CCCCCCCCCCCCCCCC(=O)OC1C(SC)OC(C(NC(=O)C2CC(CCC)CN2C)C(C)Cl)C(O)C1O (stereo not drawn) [ONC0004643, clindamycin palmitate hcl]",84.71,

SMILES,% viability [%],% viability [1] [%]
"CCOC(=O)[C@H](CCc1ccccc1)N[C@@H](C)C(=O)N1CCC[C@H]1C(=O)O [ONC0000561, enalapril maleate]",109.8,
"CC1(C)[C@@H](O)CC[C@]2(C)[C@H]3C(=O)C=C4[C@@H]5C[C@@](C)(C(=O)O)CC[C@]5(C)CC[C@@]4(C)[C@]3(C)CC[C@@H]12 [ONC0003205, enoxolone]",101.1,
"CCC(=O)O[C@@H](OP(=O)(CCCCc1ccccc1)CC(=O)N1C[C@H](C2CCCCC2)C[C@H]1C(=O)O)C(C)C (stereo partly drawn) [ONC0005007, fosinopril sodium monopril]",152.1,
"CC1(C)Oc2ccc(C#N)cc2[C@@H](OC2=CC(=O)CC2)[C@@H]1O [ONC0003452, pco 400]",40.31,
"COC(=O)c1cc(OC)c2c(c1-c1c(CO)cc(OC)c3c1OCO3)OCO2 [ONC0002187, bicyclol]",70.1,
"N[C@@H]1C[C@H]1c1ccccc1 (racemic) [ONC0000562, tranylcypromine sulfate]",104.4,
"CN[C@@H](C)C(=O)N[C@H]1CCCC[C@H]2CCC(C(=O)N[C@@H](c3ccccc3)c3cn(CCCCc4ccc(CCCCn5cc([C@@H](NC(=O)[C@@H]6CC[C@@H]7CCCC[C@H](NC(=O)[C@H](C)NC)C(=O)N76)c6ccccc6)nn5)cc4)nn3)N2C1=O (stereo partly drawn) [ONC0003931, sm164]",63.69,
"Nc1ncnc2c1ncn2[C@@H]1O[C@H](CO)C[C@H]1O [ONC0003004, cordycepin]",108,
"Cc1cccc(OCC(O)CNC(C)(C)C)c1C (stereo not drawn) [ONC0002362, xibenolol]",46.41,
"COc1ccccc1CC(=N)N1C[C@@H]2C(=O)CCC(c3ccccc3)(c3ccccc3)[C@@H]2C1 [ONC0001413, rp67580]",48.12,
"COC(=O)c1ccccc1O [ONC0003750, methylsalicylate]",102.4,
"CC(C)c1ccc2c(c1)CC[C@H]1[C@](C)(CN)CCC[C@]21C [ONC0000210, lylamine]",63.87,
"C=CC(=O)[O-].[Na+] [ONC0002646, sodium acrylate]",77.54,
"Oc1c(I)cc(I)c2cccnc12 [ONC0000463, iodoquinol]",67.55,
"COc1ccc(/C=C2\CCCN=C2c2cccnc2)c(OC)c1 [ONC0001889, gts21]",72.7,
"CC(C)N1CCN(c2ccc(OC[C@@H]3CO[C@@](Cn4cncn4)(c4ccc(Cl)cc4Cl)O3)cc2)CC1 [ONC0002390, terconazole]",66.82,
"CCOC(=O)CNC(=O)[C@@H]1CCCN1C(=O)Cc1ccccc1 [ONC0001144, omberacetam] (PhAc-Pro-Gly-OEt)",45.25,
"COC(=O)c1cc(OC)c2c(c1-c1c(C(=O)OC)cc(OC)c3c1OCO3)OCO2 [ONC0003333, bifendate]",41.54,
"N[C@@H]1CON=C1O [ONC0000314, cycloserine d]",88.4,
"CCN(CC)S(=O)(=O)c1ccc(C(=O)O)cc1 [ONC0004305, etebenecid]",97.53,

SMILES,% viability [%],% viability [1] [%]
"CC(C)=CCC/C(C)=C/CC/C(C)=C/C=C/C(C)=C/C(=O)O [ONC0000885, peretinoin]",65.8,
CCCCC(CC)CNC(=N)NC(=N)NCCCCCCNC(=N)NC(=N)NCC(CC)CCCC (stereo not drawn) [Alexidine dihydrochloride],2.643,
"CC1C[C@H]2[C@@H]3CCC4=CC(=O)C=C[C@]4(C)[C@@]3(Cl)[C@@H](O)C[C@]2(C)[C@@]1(O)C(=O)CO (stereo partly drawn) [ONC0000301, beclomethasone]",73.26,
"O=C1OC2(c3cc(I)c(O)c(I)c3Oc3c2cc(I)c(O)c3I)c2c(Cl)c(Cl)c(Cl)c(Cl)c21 [ONC0002983, rosebengallactone]",,60.55
"O=c1[nH]cnc2c1ncn2[C@H]1CC[C@@H](CO)O1 [ONC0004781, didanosine videx]",107,
CC[C@@H]([C@H](C)O)n1ncn(-c2ccc(N3CCN(c4ccc(OC[C@@H]5CO[C@@](Cn6cncn6)(c6ccc(F)cc6F)C5)cc4)CC3)cc2)c1=O [Posaconazole],0.7626,
Oc1c(Br)cc(Br)c2cccnc12 [Broxyquinoline],5.699,
"N#Cc1cnc2c(Cl)cc(NCc3cn(CCN4CCCCCC4)nn3)cc2c1Nc1ccc(F)c(Cl)c1 [ONC0000779, cot inhibitor1]",49.03,
"COCCn1c2c([n+](Cc3cnccn3)c1C)C(=O)c1ccccc1C2=O [ONC0001046, ym155]",83.36,
"C[C@H](N[C@@H](CCc1ccccc1)C(=O)O)C(=O)N1CCC[C@H]1C(=O)O [ONC0003897, enalaprilat]",70.49,
"Oc1c(Cl)cc(Cl)c2cccnc12 [ONC0002821, chloroxine]",92.76,
"N=C(N)N=Nc1ccc(NNC(=N)S)cc1 [ONC0002980, ambazone]",75.31,
"CCCCCCCCCCCCOS(=O)(=O)O [ONC0004120, dodecylsulfate]",,112
"CC(=O)N(O)[C@@H]1c2cc(C#N)ccc2OC(C)(C)[C@H]1O [ONC0004430, y26763]",123.9,
"CCN1CCC(n2cc(CNc3cc(Cl)c4ncc(C#N)c(Nc5ccc(F)c(Cl)c5)c4c3)nn2)CC1 [ONC0002075, cot inhibitor2]",82.04,
"NC(CC(F)C(=O)O)C(=O)O (stereo not drawn) [ONC0003677, 4fluorodlglutamic acid]",63.49,
"COc1ccccc1N1CCN(CCN2C(=O)CC3(CCCC3)CC2=O)CC1 [ONC0002563, bmy7378]",52.22,
"CCCN(CCC)CCc1ccc(OC)c(OCCc2ccccc2)c1 [ONC0000866, ne100]",62.29,
"CC(=O)O[C@@H]1CC[C@@]2(C)[C@@H](CC[C@]3(C)[C@@H]2C(=O)C=C2[C@@H]4[C@@H](C)[C@H](C)CC[C@]4(C)CC[C@]23C)[C@@]1(C)C(=O)O [ONC0002083, akba]",67.6,
"COc1ccc(CCO[C@@H]2CCCC[C@H]2N2CC[C@@H](O)C2)cc1OC [ONC0001796, vernakalant hydrochloride]",98.02,
